Data: PubChem BioAssay (EPA / NIEHS)
Active and inactive are the calls of the source. Rule for the calls: active = hit-call score of the fitted dose curve at least 0.9, where 1 is the maximum; inactive = score below 0.9.

Key:
Conditions in all cases: mRNA level, 48 h; actives raise or lower the signal
[1] = read-out: Cytochrome P450 3A4 (Homo sapiens) (UniProt P08684); assay: LTEA_HepaRG_CYP3A4: Life Technologies and Expression Analysis (LTEA) Assay for CYP3A4 using HepaRG (AID 2283487)
In short: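 In a human hepatic line (HepaRG), duplicate wells were treated 48 h with up to 100 uM chemical in half-log dilutions. Endpoint: CYP3A4 mRNA induction or loss relative to 0.5% DMSO vehicle, by qRT-PCR.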

[2] = read-out: DNA damage-inducible transcript 3 (DDIT3), DDIT3 (gene 1649); assay: LTEA_HepaRG_DDIT3: Life Technologies and Expression Analysis (LTEA) Assay for DNA damage-inducible transcript 3 (DDIT3) using HepaRG (AID 2283488)
In short: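 qRT-PCR readout (Fluidigm TaqMan), housekeeping-normalized to ACTB, GAPDH, POLR2A. HepaRG cells, 48 h exposure, 8-point half-log series from 100 uM in 0.5% DMSO, duplicates. Gain or loss of signal fitted against DMSO baseline.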

[3] = read-out: Pro-epidermal growth factor (Homo sapiens) (UniProt P01133); assay: LTEA_HepaRG_EGF: Life Technologies and Expression Analysis (LTEA) Assay for Epidermal growth factor (EGF) using HepaRG (AID 2283489)
In short: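 EGF expression changes in human HepaRG cells are scored by bidirectional fitting relative to 0.5% DMSO controls. Chemicals are tested at eight half-log concentrations up to 100 uM for 48 h in serum-free induction medium.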

[4] = read-out: Ezrin (EZR), EZR (gene 7430); assay: LTEA_HepaRG_EZR: Life Technologies and Expression Analysis (LTEA) Assay for Ezrin (EZR) using HepaRG (AID 2283491)
In short: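 Gain or loss of EZR mRNA is scored relative to 0.5% DMSO in human HepaRG cultures treated 48 h with test chemicals in duplicate, eight half-log concentrations from 100 uM.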

[5] = read-out: Cytochrome P450 3A7 (Homo sapiens) (UniProt P24462); assay: LTEA_HepaRG_CYP3A7: Life Technologies and Expression Analysis (LTEA) Assay for CYP3A7 using HepaRG (AID 2283492)
In short: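 Cells were thawed, plated, cultured 48 h, then treated for a further 48 h with chemicals (eight-point half-log series from 100 uM, 0.5% DMSO). RNA was isolated and CYP3A7 expression quantified by qRT-PCR normalised to ACTB, GAPDH and POLR2A.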

CYP3A5 (gene 1577) = assay: LTEA_HepaRG_CYP3A5: Life Technologies and Expression Analysis (LTEA) Assay for CYP3A5 using HepaRG (AID 2283493)
In short: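 qRT-PCR read-out: CYP3A5 transcript in HepaRG lysates, housekeeping-normalized (ACTB/GAPDH/POLR2A), fitted bidirectionally against 0.5% DMSO baseline. Exposure 48 h, eight half-log concentrations up to 100 uM, duplicates.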

[6] = read-out: Fatty Acid-Binding Protein 1 (FABP1), FABP1 (gene 2168); assay: LTEA_HepaRG_FABP1: Life Technologies and Expression Analysis (LTEA) Assay for Fatty Acid-Binding Protein 1 (FABP1) using HepaRG (AID 2283494)
In short: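 Values reflect bidirectional concentration-response fitting of FABP1 mRNA change against 0.5% DMSO controls. Human HepaRG cultures received eight half-log doses (top 100 uM) for 48 h; expression quantified by TaqMan qRT-PCR with housekeeping-gene normalization.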

[7] = read-out: Cytochrome P450 4A22 (Homo sapiens) (UniProt Q5TCH4); assay: LTEA_HepaRG_CYP4A22: Life Technologies and Expression Analysis (LTEA) Assay for Cytochrome P450 4A22 (CYP4A22) using HepaRG (AID 2283495)
In short: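 Cryopreserved HepaRG cells, plated and cultured 48 h, then switched to serum-free induction medium and treated 48 h (duplicates, up to 100 uM, half-log steps, 0.5% DMSO). Expression change of CYP4A22 was fitted bidirectionally against vehicle.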

[8] = read-out: Cytochrome P450 7A1 (Homo sapiens) (UniProt P22680); assay: LTEA_HepaRG_CYP7A1: Life Technologies and Expression Analysis (LTEA) Assay for Cytochrome P450 7A1 (CYP7A1) using HepaRG (AID 2283496)
In short: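 Using 0.5% DMSO as vehicle and baseline, chemicals were tested in duplicate over an 8-point range from 100 uM on HepaRG cells for 48 h; qRT-PCR signals were normalised to ACTB, GAPDH and POLR2A.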

[9] = read-out: Glutathione S-Transferase (GSTA2), GSTA2 (gene 2939); assay: LTEA_HepaRG_GSTA2: Life Technologies and Expression Analysis (LTEA) Assay for Glutathione S-Transferase (GSTA2) using HepaRG (AID 2283497)
In short: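 Oxidative-stress marker GSTA2 is quantified by TaqMan qRT-PCR in HepaRG cultures treated 48 h across an eight-point range to 100 uM. Expression is normalized to endogenous controls and compared with 0.5% DMSO vehicle.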

[10] = read-out: Glutamate-cysteine ligase catalytic (GCLC), GCLC (gene 2729); assay: LTEA_HepaRG_GCLC: Life Technologies and Expression Analysis (LTEA) Assay for Glutamate-cysteine ligase catalytic (GCLC) using HepaRG (AID 2283498)
In short: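 Oxidative-stress marker GCLC is measured as mRNA change in human HepaRG liver cells after 48 h chemical treatment in 0.5% DMSO, eight concentrations from 100 uM. Activity is fitted bidirectionally against vehicle.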

[11] = read-out: growth arrest and DNA damage 45 (GADD45G), GADD45G (gene 10912); assay: LTEA_HepaRG_GADD45G: Life Technologies and Expression Analysis (LTEA) Assay for growth arrest and DNA damage 45 (GADD45G) using HepaRG (AID 2283499)
In short: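 Human hepatic HepaRG line treated 48 h with chemicals (eight concentrations, half-log steps from 100 uM); transcript induction or repression of GADD45G scored by qRT-PCR versus DMSO vehicle.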

[12] = read-out: Glutamate-cysteine ligase regulatory (GCLM), GCLM (gene 2730); assay: LTEA_HepaRG_GCLM: Life Technologies and Expression Analysis (LTEA) Assay for Glutamate-cysteine ligase regulatory (GCLM) using HepaRG (AID 2283500)
In short: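 HepaRG, 48 h dosing, 100 uM top, half-log x8, 0.5% DMSO vehicle. Readout: GCLM mRNA by TaqMan qRT-PCR, housekeeping-normalized (ACTB/GAPDH/POLR2A). Curves fit bidirectionally vs DMSO baseline.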

[13] = read-out: Glutathione S-transferase M3 (GSTM3), GSTM3 (gene 2947); assay: LTEA_HepaRG_GSTM3: Life Technologies and Expression Analysis (LTEA) Assay for Glutathione S-transferase M3 (GSTM3) using HepaRG (AID 2283501)
In short: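 Changes in GSTM3 expression, an oxidative-stress marker, were scored by bidirectional curve fitting against 0.5% DMSO vehicle. Human HepaRG cultures received chemicals for 48 h in duplicate, highest concentration 100 uM with half-log dilutions.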

[14] = read-out: Heat shock 70 kDa protein 1 (HSPA1A), gene 3303; assay: LTEA_HepaRG_HSPA1A: Life Technologies and Expression Analysis (LTEA) Assay for Heat shock 70 kDa protein 1 (HSPA1A) using HepaRG (AID 2283502)
In short: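 HepaRG, 48 h exposure, 8-pt half-log CRC from 100 uM in 0.5% DMSO, duplicates. Readout: TaqMan qRT-PCR of HSPA1A mRNA, housekeeping-normalized (ACTB/GAPDH/POLR2A). Bidirectional fit vs 0.5% DMSO baseline.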

[15] = read-out: Hypoxia-inducible factor 1-alpha (Homo sapiens) (UniProt Q16665); assay: LTEA_HepaRG_HIF1A: Life Technologies and Expression Analysis (LTEA) Assay for Hypoxia-inducible factor 1 (HIF1A) Trancription factor using HepaRG (AID 2283503)
In short: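 Gain- or loss-of-signal HIF1A mRNA changes are fitted against a DMSO baseline. HepaRG cultures receive eight concentrations, highest 100 uM, for 48 h in serum-free induction medium with 0.5% DMSO.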

[16] = read-out: 3-Hydroxy-3-Methylglutaryl-CoA Synthase 2 (HMGCS2), HMGCS2 (gene 3158); assay: LTEA_HepaRG_HMGCS2: Life Technologies and Expression Analysis (LTEA) Assay for 3-Hydroxy-3-Methylglutaryl-CoA Synthase 2 (HMGCS2) using HepaRG (AID 2283504)
In short: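 Expression of HMGCS2 in human HepaRG liver cells is measured by qRT-PCR 48 h after dosing (highest 100 uM, half-log series, 0.5% DMSO). Values come from bidirectional concentration-response fitting with DMSO as baseline.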

HGF (gene 3082) = assay: LTEA_HepaRG_HGF: Life Technologies and Expression Analysis (LTEA) Assay for Hepatocyte Growth Facto (HGF) using HepaRG (AID 2283505)
In short: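 Gain or loss of HGF mRNA in human HepaRG liver cells after 48 h chemical exposure; eight concentrations up to 100 uM with 0.5% DMSO vehicle, quantified by TaqMan qRT-PCR.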

[17] = read-out: Insulin Like Growth Factor 1 (IGF1), IGF1 (gene 3479); assay: LTEA_HepaRG_IGF1: Life Technologies and Expression Analysis (LTEA) Assay for Insulin Like Growth Factor 1 (IGF1) using HepaRG (AID 2283506)
In short: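 qRT-PCR readout of IGF1 mRNA, normalized to three housekeeping genes, after 48 h chemical exposure of HepaRG cells. Concentrations: 8-point half-log series, top 100 uM, 0.5% DMSO vehicle. Gain or loss fitted against DMSO baseline.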

[18] = read-out: Early growth response protein 1 (EGR1) transcription factor, EGR1 (gene 1958); assay: LTEA_HepaRG_EGR1: Life Technologies and Expression Analysis (LTEA) Assay for Early growth response protein 1 (EGR1) transcription factor using HepaRG (AID 2283490)
In short: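 EGR1 expression change in human HepaRG after 48 h chemical exposure, assessed by housekeeping-normalized qRT-PCR; concentration-response up to 100 uM, fitted in both directions against DMSO controls.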

Measured: AC50

Chain of Cytochrome P450 3A4 (Homo sapiens) (P08684 whole entry, looked up): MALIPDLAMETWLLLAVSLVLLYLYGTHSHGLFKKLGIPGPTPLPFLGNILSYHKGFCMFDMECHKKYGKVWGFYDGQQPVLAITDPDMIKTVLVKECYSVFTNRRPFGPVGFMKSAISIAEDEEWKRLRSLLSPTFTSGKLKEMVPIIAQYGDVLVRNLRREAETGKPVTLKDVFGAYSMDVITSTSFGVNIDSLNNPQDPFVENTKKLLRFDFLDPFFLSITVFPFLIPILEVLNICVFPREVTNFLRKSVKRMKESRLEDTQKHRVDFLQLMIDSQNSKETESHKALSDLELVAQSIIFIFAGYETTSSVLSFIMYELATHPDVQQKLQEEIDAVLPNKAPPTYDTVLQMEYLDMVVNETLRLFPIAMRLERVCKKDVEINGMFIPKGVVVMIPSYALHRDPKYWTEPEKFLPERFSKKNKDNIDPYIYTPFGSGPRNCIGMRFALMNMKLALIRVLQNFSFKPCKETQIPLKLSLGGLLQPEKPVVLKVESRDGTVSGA
Chain of Hypoxia-inducible factor 1-alpha (Homo sapiens) (Q16665 whole entry, looked up): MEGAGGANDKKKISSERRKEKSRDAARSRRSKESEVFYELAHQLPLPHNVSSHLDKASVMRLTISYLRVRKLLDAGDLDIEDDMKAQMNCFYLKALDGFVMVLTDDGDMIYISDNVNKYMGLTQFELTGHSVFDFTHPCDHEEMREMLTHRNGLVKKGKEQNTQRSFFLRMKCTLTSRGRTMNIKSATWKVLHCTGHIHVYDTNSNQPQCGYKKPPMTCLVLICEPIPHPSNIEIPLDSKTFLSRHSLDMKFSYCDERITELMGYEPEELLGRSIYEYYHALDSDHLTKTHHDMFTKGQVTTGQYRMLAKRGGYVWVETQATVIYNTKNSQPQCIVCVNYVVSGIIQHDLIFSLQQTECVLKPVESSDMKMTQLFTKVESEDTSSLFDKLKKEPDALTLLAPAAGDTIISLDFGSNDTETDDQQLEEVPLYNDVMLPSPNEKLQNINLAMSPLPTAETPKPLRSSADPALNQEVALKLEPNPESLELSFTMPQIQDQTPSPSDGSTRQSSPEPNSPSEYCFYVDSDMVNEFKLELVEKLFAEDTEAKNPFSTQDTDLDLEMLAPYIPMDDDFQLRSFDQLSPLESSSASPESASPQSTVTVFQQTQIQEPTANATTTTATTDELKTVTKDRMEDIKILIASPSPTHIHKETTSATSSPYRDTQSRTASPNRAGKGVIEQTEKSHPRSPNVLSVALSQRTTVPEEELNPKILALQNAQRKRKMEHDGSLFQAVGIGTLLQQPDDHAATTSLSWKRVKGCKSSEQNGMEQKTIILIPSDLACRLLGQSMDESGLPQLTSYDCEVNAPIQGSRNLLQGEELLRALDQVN
Chain of Cytochrome P450 3A7 (Homo sapiens) (P24462 whole entry, looked up): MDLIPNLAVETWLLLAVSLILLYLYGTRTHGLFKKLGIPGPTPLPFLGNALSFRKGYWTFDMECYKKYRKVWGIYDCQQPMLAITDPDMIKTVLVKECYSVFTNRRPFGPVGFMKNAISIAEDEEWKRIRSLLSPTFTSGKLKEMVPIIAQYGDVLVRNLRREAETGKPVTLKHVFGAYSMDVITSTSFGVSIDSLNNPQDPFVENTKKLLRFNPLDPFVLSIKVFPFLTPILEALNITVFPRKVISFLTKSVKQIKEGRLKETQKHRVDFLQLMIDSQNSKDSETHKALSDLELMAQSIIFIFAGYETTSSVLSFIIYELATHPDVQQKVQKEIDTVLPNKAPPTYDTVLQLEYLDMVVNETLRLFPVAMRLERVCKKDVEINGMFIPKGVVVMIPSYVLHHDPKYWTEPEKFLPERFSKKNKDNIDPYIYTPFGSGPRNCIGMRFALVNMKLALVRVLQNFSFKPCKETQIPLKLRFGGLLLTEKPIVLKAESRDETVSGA

CC1=NNC(=O)N(/N=C/c2cccnc2)C1
inactive: [1] | [2] | [3] | [4] | [5] | CYP3A5 (gene 1577) | [6] | [7] | [8] | [9] | [10] | [11] | [12] | [13] | [14] | [15] | [16] | HGF (gene 3082) | [17]

N#CSCSC#N
inactive: [2] | [3] | [18] | [4] | [10] | [11] | [13] | [14] | [15] | HGF (gene 3082) | [17]
active: [1] 77.2 µM | CYP3A5 (gene 1577) 50 µM | [6] 86.2 µM | [7] 90.6 µM | [8] 50 µM | [9] 76.2 µM | [12] 80.6 µM | [16] 82.1 µM

CCC(=NOC/C=C/Cl)C1=C(O)CC(C2CCOCC2)CC1=O (centres undefined)
inactive: [1] | [2] | [3] | [18] | [4] | CYP3A5 (gene 1577) | [6] | [7] | [8] | [9] | [10] | [11] | [12] | [13] | [14] | [15] | [16] | HGF (gene 3082) | [17]

CNc1cnn(-c2cccc(C(F)(F)F)c2)c(=O)c1Cl
active: [1] 31.5 µM | [3] 29.8 µM | [6] 26 µM | [8] 21.4 µM | [10] 28 µM | [12] 30.1 µM | [16] 9.92 µM | [17] 36.9 µM
inactive: [2] | [18] | [4] | CYP3A5 (gene 1577) | [7] | [9] | [11] | [13] | [14] | [15] | HGF (gene 3082)

C[Si](Cn1cncn1)(c1ccc(F)cc1)c1ccc(F)cc1
active: [1] 82.4 µM | [2] 31.9 µM | [6] 76.9 µM | [7] 15.8 µM | [8] 39.6 µM | [9] 72.5 µM | [11] 33.9 µM | [12] 62.8 µM | [13] 74.9 µM | [16] 47.6 µM | [17] 50 µM
inactive: [3] | [18] | [4] | CYP3A5 (gene 1577) | [10] | [14] | [15] | HGF (gene 3082)

CNC(=O)Oc1cccc2c1OC(C)(C)O2
inactive: [1] | [2] | [3] | [18] | [4] | CYP3A5 (gene 1577) | [6] | [7] | [8] | [9] | [10] | [11] | [12] | [13] | [14] | [15] | [16] | HGF (gene 3082) | [17]
